# PubChem BioAssay (EPA / NIEHS)
# Results filed as inconclusive are left out. Active and inactive are the calls of the source. Rule for the calls, unless noted: active = hit-call score of the fitted dose curve at least 0.9, where 1 is the maximum; inactive = score below 0.9.
# Experiments:
# [1] = read-out: Monokine induced gamma interferon (MIG), CXCL9 (gene 4283); test: BSK_3C_MIG: BioMAP Diversity Plus: 3C Assay for Monokine induced gamma interferon (MIG) Biomarker Activity (AID 2283021); settings: primary human endothelial cells (HUVEC); actives raise or lower the signal;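 for AC50: MIG protein level measured by immunoassay in the treated endothelial cultures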
# Outline: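 ELISA measurement of MIG in human umbilical vein endothelial cells 24 h after treatment. Cytotoxicity tracked by SRB staining in parallel cultures; gain or loss of signal fitted relative to DMSO.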
# [2] = molecular target: human Vitamin D Receptor (VDR), VDR (gene 7421) (UniProt P11473); test: ATG_VDR_TRANS: Attagene TRANS-FACTORIAL HepG2 Assay for human Vitamin D Receptor (VDR) (AID 2283022; active = hit-call score of the fitted dose curve at least 0.9, where 1 is the maximum)
# human Vitamin D Receptor (VDR), VDR (gene 7421), sequence (P11473 whole entry, looked up, the tested form may be a part): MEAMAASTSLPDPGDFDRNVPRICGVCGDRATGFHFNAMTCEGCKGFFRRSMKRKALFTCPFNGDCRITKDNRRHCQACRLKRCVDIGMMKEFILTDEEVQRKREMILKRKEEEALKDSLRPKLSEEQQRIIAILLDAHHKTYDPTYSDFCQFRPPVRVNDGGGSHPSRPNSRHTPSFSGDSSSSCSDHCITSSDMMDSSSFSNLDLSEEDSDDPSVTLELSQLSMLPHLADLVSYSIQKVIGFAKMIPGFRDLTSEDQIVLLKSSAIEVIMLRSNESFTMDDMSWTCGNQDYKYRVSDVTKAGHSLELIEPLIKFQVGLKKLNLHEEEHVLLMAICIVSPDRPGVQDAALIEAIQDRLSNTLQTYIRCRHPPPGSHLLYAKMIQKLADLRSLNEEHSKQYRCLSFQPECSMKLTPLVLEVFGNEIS
# Outline: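 Transactivation by an exogenous VDR-Gal4 chimera in transiently transfected HepG2 cells was measured as reporter transcript level 24 hours after chemical treatment. RT-PCR products were analysed by capillary electrophoresis and fitted in the positive direction relative to DMSO.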
# [3] = BSK_3C_SRB: Viability Assessment in the BioMAP Diversity Plus: 3C Assay (AID 2283023); settings: primary human endothelial cells (HUVEC);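 note: fitted both ways against DMSO so a hit may be signal rise or drop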
# Outline: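 Cytotoxicity readout in parallel HUVEC 3C cultures: after 24 h compound exposure, cells fixed with 10% TCA, stained with 0.1% SRB and read at 560 nm. Gain or loss relative to DMSO fitted.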
# [4] = read-out: Matrix Metallopeptidase 1 (MMP1), MMP1 (gene 4312); test: BSK_BE3C_MMP1: BioMAP Diversity Plus: BE3C Assay for Matrix Metallopeptidase 1 (MMP1) Biomarker Activity (AID 2283024); settings: primary human bronchial epithelial cells; actives raise or lower the signal
# Outline: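 ELISA measurement of MMP-1 after 24 h compound exposure of primary human bronchial epithelial cells. Changes in either direction fitted relative to DMSO; parallel SRB staining checked overt cytotoxicity.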
# [5] = BSK_3C_Vis: BioMAP Diversity Plus: 3C Assay for Morphology Visualization (AID 2283025); settings: primary human endothelial cells (HUVEC);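 note: fitted both ways so gain or loss versus DMSO counts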;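 for AC50: light microscopy image of cell morphology used as background control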
# Outline: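 Light-microscopy visualization of HUVEC cultures at 24 h post-treatment, with DMSO as baseline for bidirectional fitting.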
# [6] = read-out: Pselectin, SELP (gene 6403); test: BSK_4H_Pselectin: BioMAP Diversity Plus: 4H Assay for Pselectin Biomarker Activity (AID 2283026); settings: primary human endothelial cells (HUVEC); actives raise or lower the signal
# Outline: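 ELISA of surface P-selectin on HUVEC, 24 h after dosing, with parallel SRB staining (0.1% after 10% TCA fixation, 560 nm) for overt cytotoxicity. Activity fitted in both directions relative to DMSO.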
# [7] = BSK_4H_SRB: Viability Assessment in the BioMAP Diversity Plus: 4H Assay (AID 2283027); settings: primary human endothelial cells (HUVEC);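 note: cells exposed to compound for 24 h before staining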;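 for AC50: curves fitted both ways versus DMSO so AC50 may be loss or gain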
# Outline: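 Cytotoxicity readout: sulforhodamine B (0.1%) staining of total protein after 10% TCA fixation, measured at 560 nm in human umbilical vein endothelium at 24 h. DMSO set the baseline; fitting was bidirectional.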
# [8] = BSK_BE3C_SRB: Viability Assessment in the BioMAP Diversity Plus: BE3C Assay (AID 2283028); settings: primary human bronchial epithelial cells;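 for AC50: fitted both ways so AC50 may mark signal gain or loss versus DMSO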
# Outline: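 Cytotoxicity read-out: SRB (0.1%) staining of TCA-fixed (10%) human lung bronchial epithelial cells, absorbance 560 nm, 24 h post-dosing. Curves fitted both directions relative to DMSO.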
# [9] = read-out: Thrombomodulin, THBD (gene 7056); test: BSK_3C_Thrombomodulin: BioMAP Diversity Plus: 3C Assay for Thrombomodulin Biomarker Activity (AID 2283029); settings: primary human endothelial cells (HUVEC); actives raise or lower the signal
# Outline: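 ELISA measurement of thrombomodulin on HUVEC surface 24 h after chemical dosing; activity fitted in both directions relative to DMSO vehicle.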
# [10] = read-out: Urokinase-type plasminogen activator receptor (uPAR), PLAUR (gene 5329); test: BSK_4H_uPAR: BioMAP Diversity Plus: 4H Assay for Urokinase-type plasminogen activator receptor (uPAR) Biomarker Activity (AID 2283030); settings: primary human endothelial cells (HUVEC); actives raise or lower the signal
# Outline: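 uPAR level read by ELISA on HUVEC cultures (BioMAP 4H) 24 h post-dosing, analyzed for gain or loss relative to DMSO. Parallel SRB staining assessed overt cytotoxicity.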
smiles,measurement,setting,value
CO[C@H]1/C=C/O[C@@]2(C)Oc3c(C)c(O)c4c(O)c(c(/C=N/N5CCN(C)CC5)c(O)c4c3C2=O)NC(=O)/C(C)=C\C=C\[C@H](C)[C@H](O)[C@@H](C)[C@@H](O)[C@@H](C)[C@H](OC(C)=O)[C@@H]1C,outcome,[1],inactive
same,outcome,[2],inactive
same,outcome,[3],inactive
same,outcome,[4],inactive
same,outcome,[5],inactive
same,outcome,[6],inactive
same,outcome,[7],inactive
same,outcome,[8],inactive
same,outcome,[9],inactive
same,outcome,[10],inactive
CCCCCCCCCCCO,outcome,[1],inactive
same,AC50,[2],159 µM (active)
same,AC50,[3],31.3 µM (active)
same,outcome,[4],inactive
same,outcome,[5],inactive
same,outcome,[6],inactive
same,outcome,[7],inactive
same,outcome,[8],inactive
same,outcome,[9],inactive
same,outcome,[10],inactive
Cc1cc2c(cc1C(F)(F)F)N(C(=O)Nc1ccc(Oc3cccnc3C)nc1)CC2,outcome,[1],inactive
same,outcome,[3],inactive
same,outcome,[4],inactive
same,AC50,[5],36.6 µM (active)
same,AC50,[6],8.67 µM (active)
same,outcome,[7],inactive
same,AC50,[8],15.8 µM (active)
same,AC50,[9],5.4 µM (active)
same,outcome,[10],inactive
CC(C)(C)c1cc(/C=C2\SC(N)=NC2=O)cc(C(C)(C)C)c1O,AC50,[1],37.1 µM (active)
same,AC50,[3],29.1 µM (active)
same,outcome,[4],inactive
same,AC50,[5],16.3 µM (active)
same,AC50,[6],13.3 µM (active)
same,AC50,[7],28.7 µM (active)
same,outcome,[8],inactive
same,outcome,[9],inactive
same,AC50,[10],36.7 µM (active)
O=c1[nH]sc2ccccc12,AC50,[1],28.9 µM (active)
same,outcome,[2],inactive
same,AC50,[3],13.8 µM (active)
same,AC50,[4],26 µM (active)
same,AC50,[5],5.31 µM (active)
same,AC50,[6],5.54 µM (active)
same,AC50,[7],20 µM (active)
same,AC50,[9],5.42 µM (active)
same,AC50,[10],20 µM (active)
CC[C@H](NC(=O)c1cc(F)ccc1NS(=O)(=O)c1cccc2cccnc12)c1ccccc1,outcome,[1],inactive
same,outcome,[2],inactive
same,outcome,[3],inactive
same,outcome,[4],inactive
same,outcome,[5],inactive
same,outcome,[6],inactive
same,outcome,[7],inactive
same,outcome,[9],inactive
same,outcome,[10],inactive
CCCCCCCCCCCCO,outcome,[1],inactive
same,AC50,[3],31.2 µM (active)
same,outcome,[4],inactive
same,AC50,[5],38.4 µM (active)
same,AC50,[6],34.2 µM (active)
same,AC50,[7],31.1 µM (active)
same,outcome,[9],inactive
same,AC50,[10],30.9 µM (active)
CCO[Si](CCCNC(N)=O)(OCC)OCC,outcome,[1],inactive
same,outcome,[2],inactive
same,outcome,[3],inactive
same,outcome,[4],inactive
same,outcome,[5],inactive
same,outcome,[6],inactive
same,outcome,[7],inactive
same,outcome,[9],inactive
same,outcome,[10],inactive
O=C1c2ccccc2C(=O)N1CCc1noc(-c2ccc(CN3CCCCCC3)s2)n1,outcome,[1],inactive
same,outcome,[3],inactive
same,outcome,[4],inactive
same,outcome,[5],inactive
same,AC50,[6],17.8 µM (active)
same,outcome,[7],inactive
same,outcome,[8],inactive
same,outcome,[9],inactive
same,AC50,[10],22.8 µM (active)
CC1=CC(=O)/C(=C(/C)O)C(=O)O1,outcome,[1],inactive
same,outcome,[2],inactive
same,outcome,[3],inactive
same,outcome,[4],inactive
same,outcome,[5],inactive
same,outcome,[6],inactive
same,outcome,[7],inactive
same,outcome,[9],inactive
same,outcome,[10],inactive
COc1cccc([C@H](O)C2CCN(CCc3ccc(F)cc3)CC2)c1OC,outcome,[1],inactive
same,outcome,[2],inactive
same,outcome,[3],inactive
same,outcome,[4],inactive
same,outcome,[5],inactive
same,AC50,[6],6.42 µM (active)
same,outcome,[7],inactive
same,outcome,[9],inactive
same,AC50,[10],0.228 µM (active)
O=C(O)c1ccccc1C(=O)OCc1ccccc1,outcome,[1],inactive
same,outcome,[3],inactive
same,outcome,[4],inactive
same,outcome,[5],inactive
same,outcome,[6],inactive
same,outcome,[7],inactive
same,outcome,[8],inactive
same,outcome,[9],inactive
same,outcome,[10],inactive
Clc1cc(Cl)c2c(c1)N=C1CCCCCN1C2,outcome,[1],inactive
same,outcome,[3],inactive
same,outcome,[4],inactive
same,outcome,[5],inactive
same,outcome,[6],inactive
same,outcome,[7],inactive
same,outcome,[8],inactive
same,outcome,[9],inactive
same,outcome,[10],inactive
Oc1ccccc1,outcome,[1],inactive
same,outcome,[3],inactive
same,outcome,[4],inactive
same,outcome,[5],inactive
same,outcome,[6],inactive
same,outcome,[7],inactive
same,outcome,[8],inactive
same,outcome,[9],inactive
same,outcome,[10],inactive
O=C(O)c1ccccc1-n1cc(C(=O)O)c(=O)c2cc(Nc3c(F)cc(F)cc3Cl)c(Cl)cc21,outcome,[1],inactive
same,outcome,[3],inactive
same,outcome,[4],inactive
same,outcome,[5],inactive
same,outcome,[6],inactive
same,outcome,[7],inactive
same,outcome,[8],inactive
same,outcome,[9],inactive
same,outcome,[10],inactive
CN1C(=O)N(c2ccccc2Br)Cc2cnc(Nc3ccc4c(c3)OCC(CO)O4)nc21 (stereo unspecified),AC50,[1],25.3 µM (active)
same,AC50,[3],20 µM (active)
same,AC50,[4],7.24 µM (active)
same,AC50,[5],20.7 µM (active)
same,AC50,[6],6.75 µM (active)
same,AC50,[7],2.02 µM (active)
same,outcome,[9],inactive
same,AC50,[10],3.51 µM (active)
CC/C(=C(/CC)c1ccc(O)cc1)c1ccc(O)cc1,AC50,[1],35.8 µM (active)
same,outcome,[2],inactive
same,AC50,[3],20 µM (active)
same,AC50,[4],35.1 µM (active)
same,AC50,[5],8.57 µM (active)
same,AC50,[6],20 µM (active)
same,AC50,[7],22.8 µM (active)
same,outcome,[9],inactive
same,AC50,[10],17.8 µM (active)
O=C1O[C@H]([C@@H](O)CO)C(O)=C1O,outcome,[1],inactive
same,outcome,[3],inactive
same,outcome,[4],inactive
same,outcome,[5],inactive
same,outcome,[6],inactive
same,outcome,[7],inactive
same,outcome,[8],inactive
same,outcome,[9],inactive
same,outcome,[10],inactive
Cc1cc(F)ccc1-c1cc(N2CC[C@@H](O)[C@H]2CO)ncc1N(C)C(=O)C(C)(C)c1cc(C(F)(F)F)cc(C(F)(F)F)c1,AC50,[1],12.9 µM (active)
same,outcome,[2],inactive
same,AC50,[3],9.17 µM (active)
same,AC50,[4],14.5 µM (active)
same,AC50,[5],10 µM (active)
same,AC50,[6],7.66 µM (active)
same,AC50,[7],11.9 µM (active)
same,outcome,[9],inactive
same,AC50,[10],10.2 µM (active)
